The structures appear in SMILES notation. Compounds without any hit were thinned out: in the full panel of roughly 79,000, 15% have a hit. Values without a mark were called inactive. The source made the active and inactive calls. Rule as the data show it: active = growth inhibition above about 70%; inactive = the rest.

The results in this text go back to PubChem BioAssay (NCI).

This assay is described as follows: NCI Yeast Anticancer Drug Screen. Data for the rad50EPP+ strain (AID 151).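 Also: 0% = growth of vehicle-treated control cultures.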 To be noted: S. cerevisiae rad50 mutant strain, stronger effect = higher value. The method, then:
Growth inhibition of yeast strains with defined genetic alterations is measured as a screen for potential anti-cancer activity. Selected strains with alterations in DNA damage repair or cell cycle control were exposed to compounds and growth inhibition was measured relative to vehicle treated controls. The strain used in this assay is rad50EPP+

As to `OC(CC(O)(C(F)(F)F)C(F)(F)F)c1ccc(C(O)CC(O)(C(F)(F)F)C(F)(F)F)cc1` (stereo not given), the growth inhibition by setting is: (at 1.2 µM) -2%; (at 3.7 µM) 0%; (at 11.0 µM) 9%; (at 33.0 µM) 25%; (at 100.0 µM) 60%.

With `CCOc1ccc(N)c(S)c1`, the growth inhibition (at 1.2 µM) was 0%; the growth inhibition (at 3.7 µM) was -4%; the growth inhibition (at 11.0 µM) is 10%; the growth inhibition (at 33.0 µM) is 97% (active); the growth inhibition (at 100.0 µM) is 96% (active).

For the molecule `CCN(CC)C(=S)N/N=C(\C)c1ccccc1O`, the growth inhibition (at 1.2 µM) was 9%; the growth inhibition (at 3.7 µM) was -7%; the growth inhibition (at 11.0 µM) was 15%; the growth inhibition (at 33.0 µM) was 45%; the growth inhibition (at 100.0 µM) is 83% (active).

In the case of `COc1cccc(C(NC2=NCCC=N2)c2cc3c(cc2O)OCO3)c1O` (stereo not given), the growth inhibition was -9% (at 1.2 µM); -9% (at 3.7 µM); -4% (at 11.0 µM); 6% (at 33.0 µM); 9% (at 100.0 µM).

For `Nc1ccc(S(=O)(=O)Nc2nc3c(c(=O)[nH]2)CCCC3)cc1`, the growth inhibition (at 1.2 µM) was 12%; the growth inhibition (at 3.7 µM) is 47%; the growth inhibition (at 11.0 µM) was 80% (active); the growth inhibition (at 33.0 µM) is 99% (active); the growth inhibition (at 100.0 µM) was 99% (active).

Turning to `Cc1cc2nc3ccccc3n2c2ccccc12`, the growth inhibition (at 1.2 µM) is -49%; the growth inhibition (at 3.7 µM) is -24%; the growth inhibition (at 11.0 µM) was -21%; the growth inhibition (at 33.0 µM) is 28%; the growth inhibition (at 100.0 µM) was 63%.

For `O=c1c2ccccc2nc(-c2ccc(Cl)cc2)n1O`, the growth inhibition is, setting by setting: (at 1.2 µM) 47%; (at 3.7 µM) 85% (active); (at 11.0 µM) 91% (active); (at 33.0 µM) 91% (active); (at 100.0 µM) 90% (active).

Consider `Cc1ccc(NC(Nc2ccc(C)cc2C)=C(C(Cl)=C(Cl)Cl)[N+](=O)[O-])c(C)c1`, for which the growth inhibition reads like this: (at 1.2 µM) 8%; (at 3.7 µM) 10%; (at 11.0 µM) 19%; (at 33.0 µM) 38%; (at 100.0 µM) 71% (active).
